From PubChem BioAssay
Pf Dd2 growth – P. falciparum Dd2 growth inhibitors, primary screen, SYBR Green fluorescence, single dose replicates; 94,000 tested, 2.3% active; activity change, % at 10 µM; 72 h; hits give low values; in the data active means activity change below about -80%; inconclusive means no clear call, values can overlap the other calls
T cruzi growth-1 – T. cruzi intracellular proliferation inhibitors, primary screen, cell-based, beta-gal Tulahuen parasites, NIH3T3 host, luminescence; T. cruzi beta-gal in NIH3T3, GalScreen luminescence, 90 h; inhibition, % at 8.34 µM; 77,000 tested, 5.9% active; AID 624255, 2012;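 active means mean inhibition above about 93%, with at least 55% of replicates each passing it, limit read from the data, passing the limit was not always enough; inconclusive means only one of those two conditions holds; inactive means neither condition holds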
C diff HTS – C. difficile growth inhibitors, primary screen, HTS; 86,000 tested, 0.25% active; Clostridium difficile clinical isolate growth, OD600, 24 h; hits give low values; growth activity, negative = inhibition, % at 16 µg/mL (by protocol);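 active means mean growth activity at or below -80% and every replicate also at or below -80%; inconclusive means mean at or below -80% but some replicate above -80%; inactive means mean growth activity above -80%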
T cruzi growth-2 – T. cruzi intracellular proliferation inhibitors, confirmation, cell-based, NIH3T3 host, beta-gal parasite, luminescence, cherry-pick | shares compounds with T cruzi growth-1 | T. cruzi beta-gal in NIH3T3, GalScreen luminescence, 90 h | inhibition, % at 8.35 µM | 5,600 tested, 72% active | AID 651739, 2012;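 active means mean replicate inhibition above about 95% and at least 55% of replicates individually reaching it, limit read from the data; inconclusive means only one of the two criteria is met; inactive means neither criterion is met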
T cruzi growth-3 – inhibitors of intracellular T. cruzi replication, confirmation, NIH3T3 host cells, beta-gal parasites, cherry-pick, set 2 | 5,600 tested, 21% active | inhibition, % at 2.09 µM | T. cruzi beta-gal in NIH3T3, GalScreen luminescence, 90 h | shares compounds with T cruzi growth-1;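 active means mean inhibition above about 95%, with at least 55% of replicates also reaching it, limit read from the data; inconclusive means meets just one of the two conditions; inactive means meets neither condition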
NIH3T3 tox – cytotoxicity in mouse NIH/3T3 fibroblasts, confirmation, cytotoxicity control for T. cruzi proliferation inhibitor project, cell-based, cherry-pick, single point; shares compounds with T cruzi growth-1; NIH/3T3 viability, CellTiter-Glo ATP luminescence, 90 h; 5,600 tested, 14% active; cytotoxicity (signal decrease), % at 8.35 µM;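 active means mean signal decrease across replicates above about 35% based on untreated-well scatter, with enough replicates individually passing, limit read from the data; inconclusive means no rule stated though some were filed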
NIH3T3 tox 2 – NIH/3T3 fibroblast cytotoxicity, confirmation, cytotoxicity control, cell-based, cherry-pick, single point, set 2; 5,600 tested, 56% active; shares compounds with T cruzi growth-1; inhibition, % at 24.9 µM; NIH/3T3 viability, CellTiter-Glo ATP luminescence, 90 h;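 active means mean loss of cell viability signal at or above a set limit, and enough replicates individually reaching it; inconclusive means meets only the mean limit or only the replicate share; inactive means meets neither condition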
Of the large screens only hits and unclear results are named; the others gave an inactive call (follow-up assays come after a bar, where shown). Compounds with a hit are over-represented: about 6.8% of the library has one in this group of screens.

CCCC#Cc1ccc([C@@H]2[C@H](CO)N3C(=O)CN(C(=O)Cc4cccnc4)C[C@@H]23)cc1	none (no result: T cruzi growth-1)
CCN1[C@@H]2Cn3c(ccc(C4=CCCCC4)c3=O)[C@H]1[C@@H](C(=O)NCCc1ccncc1)[C@@H]2CO	T cruzi growth-1 99 | T cruzi growth-2 inactive | T cruzi growth-3 inactive | NIH3T3 tox inactive | NIH3T3 tox 2 inactive
C[C@@H]1CN([C@H](C)CO)S(=O)(=O)c2ccc(C3=CCCCC3)cc2O[C@@H]1CN(C)Cc1ccncc1	T cruzi growth-1 109.8 | T cruzi growth-2 99.9 | T cruzi growth-3 inactive | NIH3T3 tox inactive | NIH3T3 tox 2 67.2
C/C=C/c1ccc([C@H]2[C@@H](CO)N(C(=O)CC)[C@@H]2CNC(=O)CC2CC2)cc1	none
CO[C@@H]1CN(C)C(=O)c2ccc(NC(=O)C3CC3)cc2OC[C@H](C)N(Cc2cc(F)ccc2F)C[C@H]1C	none (no result: C diff HTS)
CC(=O)N(C)C[C@H]1Oc2cc(-c3cncnc3)ccc2S(=O)(=O)N([C@H](C)CO)C[C@H]1C	none
C[C@@H]1CN([C@@H](C)CO)C(=O)c2cc(NC(=O)Nc3ccc(C(F)(F)F)cc3)ccc2O[C@H]1CN(C)Cc1ccc(-c2ccccc2)cc1	T cruzi growth-1 104 | T cruzi growth-2 102 | T cruzi growth-3 inactive | NIH3T3 tox inactive | NIH3T3 tox 2 105
C[C@@H]1CCCCO[C@@H](CN(C)C(=O)Nc2ccc(F)cc2)[C@@H](C)CN([C@H](C)CO)C(=O)c2cc(NC(=O)Nc3cccc4ccccc34)ccc2O1	T cruzi growth-1 103 | T cruzi growth-2 inactive | T cruzi growth-3 inactive | NIH3T3 tox inactive | NIH3T3 tox 2 inactive
C[C@@H]1CN([C@@H](C)CO)C(=O)c2cc(N(C)C)ccc2O[C@@H](C)CCCCO[C@@H]1CN(C)C(=O)Cc1ccccc1	none
C[C@H]1CN([C@@H](C)CO)C(=O)c2c(c3ccccc3n2C)-c2ccccc2CO[C@H]1CN(C)C(=O)Nc1ccnc(N2CCOCC2)c1	none (no result: T cruzi growth-1)
CC(C)CC#Cc1ccc2c(c1)O[C@@H](CN(C)C(=O)Nc1ccccc1)[C@@H](C)CN([C@@H](C)CO)S2(=O)=O	T cruzi growth-1 127 | T cruzi growth-2 111 | T cruzi growth-3 105 | NIH3T3 tox inactive | NIH3T3 tox 2 103
C[C@H]1CN([C@@H](C)CO)C(=O)c2cc(C#Cc3cccc(F)c3)cnc2O[C@@H]1CN(C)C(=O)C1CCCCC1	Pf Dd2 growth -89.2, T cruzi growth-1 114.4 (no result: C diff HTS) | T cruzi growth-2 112.5 | T cruzi growth-3 inactive | NIH3T3 tox inactive | NIH3T3 tox 2 76.0
COc1ccc(CN(C)C[C@H]2OCCCC[C@H](C)Oc3ccc(NS(=O)(=O)c4ccc(Cl)cc4)cc3C(=O)N([C@H](C)CO)C[C@H]2C)cc1	Pf Dd2 growth inconclusive
COc1ccc(S(=O)(=O)Nc2cccc3c2O[C@@H](CN(C)S(=O)(=O)c2cccs2)[C@H](C)CN([C@@H](C)CO)C3=O)cc1	none
COc1ccc(NC(=O)Nc2ccc3c(c2)C(=O)N([C@H](C)CO)C[C@H](C)[C@H](CN(C)S(=O)(=O)c2ccc(F)cc2)OCCCC[C@H](C)O3)cc1	T cruzi growth-1 inconclusive | T cruzi growth-2 103 | T cruzi growth-3 inactive | NIH3T3 tox inactive | NIH3T3 tox 2 inactive
COc1ccc(NC(=O)N(C)C[C@H]2OCCCC[C@@H](C)Oc3ccc(NS(=O)(=O)c4ccc(Cl)cc4)cc3C(=O)N([C@@H](C)CO)C[C@H]2C)cc1	none
CCC(=O)N(C)C[C@@H]1Oc2cc(C#CCC3CCCC3)ccc2S(=O)(=O)N([C@@H](C)CO)C[C@H]1C	T cruzi growth-1 129 | T cruzi growth-2 109 | T cruzi growth-3 inactive | NIH3T3 tox inactive | NIH3T3 tox 2 104
C[C@H]1CCCCO[C@H](CN(C)C(=O)Nc2ccc3c(c2)OCO3)[C@@H](C)CN([C@@H](C)CO)C(=O)c2cc(NC(=O)c3ccncc3)ccc2O1	none
C[C@H]1CN([C@@H](C)CO)C(=O)c2cc(/C=C/c3ccccc3)cnc2O[C@@H]1CN(C)Cc1ccccc1	T cruzi growth-1 106 | T cruzi growth-2 109 | T cruzi growth-3 inactive | NIH3T3 tox inactive | NIH3T3 tox 2 103
CCCNC(=O)C[C@@H]1C[C@H]2c3cc(NC(=O)Nc4ccc(OC)cc4)ccc3O[C@H]2[C@@H](CO)O1	none
COc1ccccc1NC(=O)N1CCCCN2[C@@H](CO)[C@@H](c3ccc(-c4ccccc4)cc3)[C@@H]2C1	T cruzi growth-1 inconclusive | T cruzi growth-2 104 | T cruzi growth-3 inactive | NIH3T3 tox 61 | NIH3T3 tox 2 104
CC(=O)N1[C@@H]2Cn3c(ccc(/C=C/c4ccccc4)c3=O)[C@H]1[C@@H](C(=O)N(C)C)[C@@H]2CO	T cruzi growth-1 active (no result: Pf Dd2 growth) | T cruzi growth-2 inactive | T cruzi growth-3 inactive | NIH3T3 tox inactive | NIH3T3 tox 2 inactive
C[C@H]1CN([C@@H](C)CO)S(=O)(=O)c2ccc(/C=C/c3ccccc3)cc2O[C@@H]1CN(C)C(=O)Nc1cc(F)ccc1F	none (no result: T cruzi growth-1)
C[C@H]1CCCCO[C@@H](CN(C)Cc2ccc(C(=O)O)cc2)[C@@H](C)CN([C@@H](C)CO)C(=O)c2cc(NC(=O)c3ccccc3)ccc2O1	none
COc1cccc(-c2ccc([C@H]3[C@@H](CO)N4CCCCN(CC5CCOCC5)C[C@@H]34)cc2)c1	none
CNC[C@@H]1Oc2ccc(N(C)C)cc2C(=O)N([C@H](C)CO)C[C@@H]1C	none
COc1ccc(-c2ccc([C@H]3[C@@H](CO)N(C(=O)C4CC4)[C@H]3C#N)cc2)cc1	none
COc1ccc(NC(=O)N(C)C[C@@H]2OCCCC[C@@H](C)Oc3ccc(N(C)C)cc3C(=O)N([C@@H](C)CO)C[C@H]2C)cc1	none (no result: Pf Dd2 growth)
C[C@@H]1CN([C@H](C)CO)S(=O)(=O)c2ccc(-c3ccc(C#N)cc3)cc2O[C@@H]1CN(C)Cc1ccccn1	none (no result: T cruzi growth-1)
CO[C@@H]1CN(C)C(=O)c2ccc(NC(=O)c3cc(C)on3)cc2OC[C@H](C)N(C(=O)C2CC2)C[C@H]1C	none (no result: Pf Dd2 growth, C diff HTS)
C[C@H](O)C#Cc1cnc2c(c1)C(=O)N([C@H](C)CO)C[C@H](C)[C@@H](CN(C)C(=O)c1ccccc1)O2	none
